Screening results from PubChem BioAssay.
ALDH1A1 inh: inhibitors of human aldehyde dehydrogenase 1A1; P00352; Purified ALDH1A1, NADH fluorescence, propionaldehyde substrate; Potency, µM (titrated, usually from 75.3 µM), actives largely listed as inhibitors; hit rate 7.3% among 220,000; AID 1030
HPGD block: blocks human HPGD enzyme activity; purified HPGD, NADH fluorescence kinetic, PGE2 substrate; Potency, µM, hits mostly inhibitors; hit rate 4.3% among 150,000
Target sequence (P15428 whole entry, looked up): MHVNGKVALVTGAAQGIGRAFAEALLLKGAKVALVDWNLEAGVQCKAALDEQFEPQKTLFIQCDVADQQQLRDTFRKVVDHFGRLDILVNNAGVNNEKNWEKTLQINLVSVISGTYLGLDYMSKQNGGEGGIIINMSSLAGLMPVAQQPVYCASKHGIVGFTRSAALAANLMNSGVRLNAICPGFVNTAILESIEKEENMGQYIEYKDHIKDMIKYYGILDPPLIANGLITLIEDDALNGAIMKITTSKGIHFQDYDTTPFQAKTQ
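20 nM HPGD preincubated 15 min at room temperature with compound in 50 mM Tris-HCl pH 8, 0.01% Tween 20. Started with 1 mM NAD+ and 30 uM prostaglandin E2; NADH fluorescence (360/450 nm) read 5 times over 30-s intervals, last minus first.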
PNC inhibitor: inhibitors of perinucleolar compartment assembly | AID 2417 | activity change (PNC), negative = inhibition, % at 10 µM | PC3M PTB-GFP, PNC prevalence imaging, 16 h; stronger effect = lower value | hit rate 3.1% among 140,000;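 active means readout at or below -70, meaning at least 70% loss of cells showing the perinucleolar compartment, a nuclear body marking cancer cells; inconclusive means readout between -30 and a set limit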
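PC3M cells stably expressing PTB-GFP, 750–1000 cells/well, treated 16 h at 37 °C with compound (23 nl of library stock), in duplicate. After paraformaldehyde fixation and Hoechst stain, imaged at 20x; PNC prevalence scored by image analysis.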
A number is an active result; n = inactive; u = inconclusive; x = not tested or not shown; [ ] = another dose, or the depositor's remark. An excerpt weighted towards active compounds, which were near 11% of everything screened. Unless noted, the call rests on the fitted dose curve; in most records, active means well fitted inhibition curve with a large enough effect (not every such curve was filed as active); inconclusive means small, poorly fitted or top-dose-only effect, or another doubt; inactive means no such curve, though single readings can be large or run the other way.

SMILES | ALDH1A1 inh | HPGD block | PNC inhibitor
O=C(Nc1ccc(S(=O)(=O)Nc2nccs2)cc1)c1ccc(N2C(=O)c3ccccc3C2=O)cc1 | n | x | x
O=C(CCNC(=O)c1ccccc1Cl)Nc1ccc2c(c1)OCO2 | n | n | n
CC[n+]1c(/C=C/Nc2ccccc2)oc2ccc(OC)cc21 | n | x | x
CCN(CC)CCCC(C)Nc1nc(C)cc(Nc2ccc3nc(C)cc(N)c3c2)n1 (stereo unspecified) | n | n | x
O=C(NCCOc1ccc(Cl)cc1)C1CC(=O)N(c2ccc(F)cc2)C1 (stereo unspecified) | 25µM | n | n
COc1ccc(C(C)=O)cc1COC(=O)c1cc(C)nc2ccccc12 | 8.91µM | x | x
COc1ccc(CCNC(=O)C23CN(Cc4ccccc4)CC2C(c2ccc([N+](=O)[O-])cc2)=NO3)cc1 (stereo unspecified) | 16µM | n | n
c1ccc(-c2nnc(CN3CCC4(CC3)OCCO4)o2)cc1 | n | n | n
Cc1ccccc1S(=O)(=O)Nc1nc2ccccc2nc1N1CCOCC1 | n | u | u
Cc1c(C(=S)NC(=O)C2CC2)c(=O)n(-c2ccccc2)n1C | 18µM | x | x
Cc1ccccc1NC(=S)N(CCN1CCCCCC1)Cc1cccs1 | n | x | x
Cc1cc(C)cc(N2CN=c3s/c(=C\c4ccco4)c(=O)n3C2)c1 | n | n | n
COc1ccc(NS(=O)(=O)c2cc(NC(=O)CC3CCCC3)ccc2N2CCOCC2)cc1 | 3.2µM | x | x
CCOC(=O)CCCNC(=O)COC(=O)c1cccc(F)c1 | n | x | x
Cc1ccc(S(=O)(=O)N[C@H]2COC(=O)[C@@H](Cc3ccccc3)NC(=O)[C@@H](C)COC(=O)C/C=C\[C@@H]2C)cc1 | n[13.5 µM] | x | x
O=C(CSc1ccc(-c2ccccn2)nn1)NCc1ccccc1 | n | x | x
Clc1ccc(OCc2nc(-c3ccncc3)no2)c(Cl)c1 | n | 12.6µM | n
CCCCNC(=S)NCc1ccc2[nH]c3c(c2c1)CCCC3 | n | x | x
OC(c1cccc(OCc2ccccc2)c1)c1nnc(-c2ccccc2)o1 (stereo unspecified) | n | u | u
Cc1ccc(C2=Nc3ccccc3NC(C)(c3ccc(C)o3)C2)o1 (stereo unspecified) | 22µM | n | n
Cc1ccc(N=C2CSC(=O)N2)cc1 | n | x | x
CC(C(=O)N1CCOCCOCCOCCOCCOCC1)N1C(=O)c2ccccc2C1=O (stereo unspecified) | n | x | x
Cn1c(N)c(C(=O)COC(=O)CCc2c[nH]c3ccccc23)c(=O)n(C)c1=O | n | n | n
O=C(CCSc1ccc(Cl)cc1)NC12CC3CC(CC(C3)C1)C2 | u | u | n
Cc1ccc(C(=O)C[n+]2ccc(-c3nnc4n3CCC4)cc2)cc1 | u | n | n
SMILES | ALDH1A1 inh | HPGD block | PNC inhibitor
c1ccc(-c2nc(-n3nc4ccccc4n3)nc3ccccc23)cc1 | u | u | n
O=C(Cc1ccccc1Cl)N1CCN(c2ncccn2)CC1 | n | x | x
Cn1cccc1C(C(=O)NC1CCCCC1)N(C(=O)Cc1cccs1)C1CC1 (stereo unspecified) | n | n | n
COC(=O)c1sccc1NC(=O)Cn1cnc2c1c(=O)n(C)c(=O)n2C | n | n | n
Cc1nc(-c2c(-c3ccc(O)cc3O)noc2C(F)(F)F)cs1 | n | n | n
CC(=O)Nc1ccc(C(=O)Nc2ccc(S(=O)(=O)N3CCCC3)cc2)cc1 | u | n | u
O=C1[C@H]2[C@H]3[C@H](O)[C@H](O)C/C(=N/OC[C@@H](O)COCc4ccco4)[C@@H]3CC[C@@H]2C(=O)N1Cc1ccc2c(c1)OCO2 | n[13.5 µM] | x | x
Cn1cccc1/C=C1\SC(=S)N(CC(=O)O)C1=O | n | 28.2µM | n
O=[N+]([O-])c1ccccc1S(=O)(=O)N1CCN(Cc2cc3c(cc2O)OCO3)CC1 | 1.9µM | x | x
O=C(NCCCCc1ccccc1)C12CN(Cc3ccccc3)CC1C(c1ccc([N+](=O)[O-])cc1)=NO2 (stereo unspecified) | 11µM | n | n
CN(C)C/C=C(\c1ccc(Br)cc1)c1cccnc1 | n[13.5 µM] | n | x
CCOCCCNC(=O)c1ccc(N2CCOCC2)c(NS(=O)(=O)c2ccc(OC)cc2)c1 | 2.5µM | x | x
C=CCN(CC=C)C(=S)NC(=O)c1ccc(OC)cc1 | 15µM | x | x
CCOC(=O)N1CCN(c2c(NCCc3ccc(OC)c(OC)c3)c(=O)c2=O)CC1 | u | n | n
COc1ccccc1S(=O)(=O)c1ccccc1[N+](=O)[O-] | n | n | n
Cc1ccc(C(=O)NNC(=O)CSc2n[nH]c(-c3cccnc3)n2)cc1 | n | x | x
COc1ccc(-n2c(C)cc(C=O)c2C)cc1Cl | 1µM | 18µM | n
Cc1csc(NC(=O)C(F)(F)F)n1 | n | n | n
Nc1n[nH]c(C2CCCCC2)n1 | n | x | x
O=C(CSc1ccc(-c2ccncc2)nn1)c1ccccc1 | n | x | x
O=P(COCCOCCOCP(=O)(c1ccccc1)c1ccccc1)(c1ccccc1)c1ccccc1 | n | x | x
COc1cc(/C=C/C(=O)OCC(=O)c2c[nH]c3ccccc23)ccc1OC(F)F | n | x | n
S=C1NC2=C(CCCC2=C2SCCCS2)C(c2ccccc2)N1 (stereo unspecified) | 1µM | x | x
Clc1ccccc1N=C1NN=C(c2cccs2)CS1 | n | x | x
Cc1ccc(O)c(-c2cc(-c3cccc(Br)c3)n[nH]2)c1 | n | x | x
SMILES | ALDH1A1 inh | HPGD block | PNC inhibitor
COc1ccc(NC(=O)C(=O)NNC(=O)c2cccs2)cc1 | n | n | -93.5
COC(=O)[C@@]1(Cc2ccc(OC)cc2)[C@H]2c3cc(C(=O)N(C)C)n(Cc4ccccn4)c3C[C@H]2CN1C(=O)c1ccccc1 | n | n | x
CC(NC(=O)OCc1ccccc1)C(=O)N1CC(O)CC1C(=O)O (stereo unspecified) | n | n | u
CCOCCCNC(=O)C1CCN(S(=O)(=O)N2CC(C)CC(C)C2)CC1 (stereo unspecified) | n | n | n
CCOc1ccccc1C(=O)NC1CCN(Cc2nnnn2C2CCCC2)CC1 | 28µM | n | u
CNC/C(Cl)=N/S(=O)(=O)c1ccc(C)cc1 | u | n | x
O=C(CSc1nnc(-c2ccco2)n1Cc1ccco1)NCc1ccccc1 | n | n | -94
Cc1cc(C)c(S(=O)(=O)N(C)CC(=O)NC2CCCC2)c(C)c1 | n | n | n
COc1ccccc1-c1ccc2ncnc(N(C)C)c2c1 | n | 14µM | x
O=C1Nc2ccc(Br)cc2C1=Nc1ccc(-c2nnc3n2CCCCC3)cc1 | n | 3.98µM | u
Cc1cc(C)c(C#N)c(SCS(=O)Cc2ccccc2)n1 (stereo unspecified) | 8.91µM | u | n
COc1cccc(NC(=O)NC2(C(F)(F)F)Oc3ccccc3O2)c1 | 35µM | n | u
Nc1nc(SCc2ccccc2)[nH]c(=O)c1-c1ccccc1 | 14.1µM | n | n
COc1ccc(C(=O)Nc2ccccc2C(=O)O)cc1Cl | u | n | n
CCCNC(=O)COC(=O)c1cc2c(=O)n3ccccc3nc2s1 | u | u | n
C=CCc1ccccc1OCC(O)CN(CC)CC (stereo unspecified) | n | n | n
O=C(CC1SC2=NCCN2C1=O)Nc1ccccc1 (stereo unspecified) | n | n | n
CC(C)CNC1=CC(=O)CC(c2ccco2)C1 (stereo unspecified) | 14.1µM | n | -80.9
COC(=O)C(Cc1ccccc1)NC(=S)NC(=O)c1ccccc1 (stereo unspecified) | 8.9µM | x | x
Cc1ccc(OCc2n[nH]c(=S)n2N)cc1C | n | x | x
Cc1ccc(OCCNC(=O)c2ccco2)cc1C | u | u | n
CCN(CC)S(=O)(=O)c1ccc(C(=O)NNC(=O)C2CCN(S(=O)(=O)c3ccc(Cl)cc3)CC2)cc1 | n | n | n
CO[C@H]1COC(=O)[C@@H](C)COC(=O)[C@@H](COCc2ccccc2)NC(=O)C/C=C\[C@H]1C | n[13.5 µM] | x | x
